RECQ1 inh-1 – qHTS Assay for Inhibitors of RecQ-Like Dna Helicase 1 (RECQ1). ATP-dependent DNA helicase Q1 (Homo sapiens), P46063. RECQ1 DNA unwinding, red fluorescence kinetic read. Potency, µM (doses to about 57.3 µM), for the others: at the top dose activity, negative = inhibition, most hits filed as inhibitors. hit rate 0.54% among 240,000. AID 2549, 2010;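 further: plate controls were vehicle for no effect and no enzyme for full effect; nearly all actives have a fitted effect of over 30% in size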
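RECQ1T1 50 nM; forked duplex (20 bp + 30-nt ss tails) 200 nM, ATP 2 mM final; pH 8.0, 2 mM MgCl2, 2.5 ug/ml poly(dI-dC); 15 min compound preincubation; discontinuous kinetic read over 2 h at RT.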
WRN helicase inh – qHTS for Inhibitors of WRN Helicase; Bifunctional 3'-5' exonuclease/ATP-dependent helicase WRN (Homo sapiens), Q14191; WRN helicase unwinding, fluorescent forked duplex, kinetic; Potency, µM (series often up to 114 µM), inactives show at the top dose activity change, negative = inhibition, actives largely listed as inhibitors; hit rate 0.46% among 360,000; further: nearly all actives have a fitted effect of over 55% in size
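Kinetic fluorescence helicase assay: unwinding of a quenched forked DNA duplex (100 nM final) with 2 mM ATP final raises red fluorescence (525/598 nm). Compounds sat 15 min at room temperature with 20 nM WRN beforehand.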
BLM inh – qHTS Assay for Inhibitors of Bloom's syndrome helicase (BLM) | RecQ-like DNA helicase BLM (Homo sapiens), P54132 | recombinant BLM DNA unwinding, fluorescence dequenching | Potency, µM (doses to about 56.1 µM), for inactives: at the top dose activity change, negative = inhibition, usual class: inhibitors | hit rate 0.2% among 350,000 | AID 2528, 2010;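 further: plate controls were vehicle for no effect and no enzyme for full effect; nearly all actives have a fitted effect of over 35% in size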
APE1 inh-1 – qHTS Assay for Inhibitors of the Human Apurinic/apyrimidinic Endonuclease 1 (APE1); DNA repair nuclease/redox regulator APEX1 (Homo sapiens), P27695; AID 2517, 2012; recombinant APE1, TAMRA/BHQ-2 abasic DNA cleavage fluorescence; Potency, µM (doses to about 65.8 µM), for the others: at the top dose activity change, negative = inhibition, actives largely listed as inhibitors; hit rate 0.35% among 350,000;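 further: plate controls were vehicle for no effect and reference inhibitor for full effect; nearly all actives have a fitted effect of over 55% in size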
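Incision of a quenched TAMRA/BHQ-2 THF abasic-site duplex (50 nM) by 0.75 nM APE1, after 15 min compound preincubation, measured as fluorescence increase over three 60 s reads. Values normalized to buffer, DMSO and NSC13755 control wells.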
L3MBTL1 inh – qHTS Assay for the Inhibitors of L3MBTL1 | Lethal(3)malignant brain tumor-like protein 1 (Homo sapiens), Q9Y468 | AlphaScreen L3MBTL1–H3K9me1 peptide binding | Potency, µM (highest dose often 57.1 µM), for the others: top-dose activity, negative = inhibition, usual class: inhibitors | hit rate 0.66% among 230,000; further: nearly all actives have a fitted effect of over 60% in size
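L3MBTL1 (50 nM) pre-complexed 30 min with biotinylated H3(1-15)K9me1 peptide (75 nM), then compounds added for 30 min at room temperature; AlphaScreen streptavidin donor/nickel chelate acceptor beads (10 ug/mL final) read after 30 min dark incubation.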
APE1 dye cs – Counterscreen for APE1 Inhibitors: Fluorescent Dye Displacement Assay; shares compounds with APE1 inh-1; DNA fluorescent dye displacement counterscreen, fluorescence; Potency, µM (titrated, usually from 28.5 µM), for inactives: at the highest dose activity change, negative = inhibition, usual class: inhibitors; hit rate 7% among 480;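 further: loss of thiazole orange fluorescence as the dye is displaced from duplex DNA; 0% = ThO with dsDNA and no compound and -100% = ThO without dsDNA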
EndoIV counter – Counterscreen for APE1 Inhibitors: qHTS Assay for Inhibitors of Endonuclease IV; Potency, µM (series often up to 27.1 µM), without a hit: at the top dose activity change, negative = inhibition, most hits filed as inhibitors; AID 2565, 2010; shares compounds with APE1 inh-1; hit rate 4% among 560; E. coli Endo IV, fluorogenic AP-site DNA cleavage;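 further: plate controls were uninhibited enzyme wells for no effect and no enzyme buffer wells for full effect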
APE1 inh-2 – Confirmation qHTS Assay for Inhibitors of the Human Apurinic/apyrimidinic Endonuclease 1 (APE1). shares compounds with APE1 inh-1. purified APE1, fluorogenic abasic-site DNA cleavage. Potency, µM (series often up to 57.1 µM), without a hit: at the top dose activity change, negative = inhibition, actives largely listed as inhibitors. hit rate 44% among 750; further: nearly all actives have a fitted effect of over 30% in size
APE1 FP inh – qHTS FP-Based Assay for Inhibitors of the Human Apurinic/apyrimidinic Endonuclease 1 (APE1). Potency, µM (series often up to 28.5 µM), for inactives: top-dose activity, negative = inhibition, actives largely listed as inhibitors. APE1 binding to TAMRA-labelled double-stranded DNA, fluorescence polarization displacement. shares compounds with APE1 inh-1. hit rate 7% among 480
RECQ1 inh conf – Confirmation qHTS Assay for Inhibitors of RecQ-Like Dna Helicase 1 (RECQ1); shares compounds with RECQ1 inh-1; RECQ1 helicase DNA unwinding, fluorescence; Potency, µM (series often up to 229 µM), for the others: at the top dose activity change, negative = inhibition, usual class: inhibitors; hit rate 28% among 610; AID 2708, 2010; further: nearly all actives have a fitted effect of over 45% in size
RECQ1 ADP FP – Counterscreen for RECQ1 Inhibitors: ADP Fluorescence Polarization Displacement Assay. ADP fluorescence polarization displacement counterscreen. Potency, µM (top dose mostly 228 µM), inactives show at the top dose activity change, negative = inhibition, hits mostly inhibitors. hit rate 27% among 530. shares compounds with RECQ1 inh-1; further: nearly all actives have a fitted effect of over 45% in size
RECQ1 inh-2 – Confirmation qHTS Assay for Inhibitors of RecQ-Like Dna Helicase 1 (RECQ1) - Round 2 Cherry Picks. hit rate 15% among 1,100. shares compounds with RECQ1 inh-1. Potency, µM (highest dose often 119 µM), for the others: at the highest dose activity, negative = inhibition, hits mostly inhibitors. recombinant RECQ1 DNA unwinding, red fluorescence; further: nearly all actives have a fitted effect of over 50% in size
An asterisk follows results filed as active; i = inactive; ? = inconclusive; nt = no result given; [ ] = another dose, or the depositor's remark. Rows were chosen to be rich in hits. Some 0.92% of all compounds tested hit in one or more screens of this group. The call rests on the fitted dose curve; in most records, active means well fitted curve in the direction sought with a large enough effect; inconclusive means small, poorly fitted or top-dose-only effect, or another doubt; inactive means no such curve, though single readings can be large; an effect the other way counts as inactive or inconclusive. Unless noted, on the % scale 0 is the no-effect control and ±100 the full control effect; potency means the concentration at half of the fitted maximal effect.

SMILES	RECQ1 inh-1	WRN helicase inh	BLM inh	APE1 inh-1	L3MBTL1 inh	APE1 dye cs	EndoIV counter	APE1 inh-2	APE1 FP inh	RECQ1 inh-2	others
Nc1ncnc2oc(-c3ccco3)c(-c3ccco3)c12	10µM*	?	15.8µM*	7.94µM*	25.1µM*	-10.3%	11.7%	39.8µM*	-7.1%	-27.8%	RECQ1 inh conf=50.1µM*;RECQ1 ADP FP=39.8µM*
COC(=O)CCCC1=CC2=CC(=O)C(C)(OC(=O)c3cccs3)C(=O)C2=CO1 (stereo unspecified)	?	nt	-9.8%	?	nt	nt	nt	nt	nt	?
COc1ccccc1Oc1nc2ccccn2c(=O)c1/C=C(\C#N)C(=O)Nc1c(C)n(C)n(-c2ccccc2)c1=O	-0.1%	-2.1%	-9.4%	1.6%	0.7%	nt	nt	nt	nt	nt	RECQ1 inh conf=5.2%;RECQ1 ADP FP=28.3%
Cc1nc2ccc(NC(=S)N3CCOCC3)cc2nc1C	18.5%	-0.3%	-9.7%	?	3.9%[11.4 µM]	0.1%	3.4%	-5.4%[24.4 µM]	6.4%	nt
CC1(C)CC(=O)C=C(NCc2ccccc2)C1	i	-4.4%	-0.1%	?	0.8%	-2.3%	0.5%	?	12.7%	nt
CC1CCN(S(=O)(=O)c2ccc3c(c2)CCN3C(=O)CCC(=O)O)CC1	-0.8%	2.6%	0.6%	-0.8%	4.6%	nt	nt	nt	nt	nt	RECQ1 inh conf=3.5%;RECQ1 ADP FP=-1.4%
Cc1cc(SCC(=O)c2ccc(O)c(O)c2)nc2ccccc12	25.1µM*	?	-18.9%	?	-18.0%	12.6µM*	75.5%	?	13.1%	10µM*
CC(=O)NC1=NC(=O)/C(=C/c2cc(C)n(-c3cccc(C(=O)O)c3)c2C)S1	?	44.7µM*	-4.3%	3.55µM*	nt	9.9%	-1.1%	4.47µM*	?	20µM*
Cc1cc(N/N=C(/CCC(=O)O)C(=O)O)nc2ccccc12	-4.3%	-0.7%	1.9%	?	9.5%	nt	nt	nt	nt	nt	RECQ1 inh conf=8.6%;RECQ1 ADP FP=-12.8%
COc1ccc2c(c1)c(=O)oc1cc(OCC(=O)N3CCc4ccccc4C3)ccc12	14.1µM*	?	-19.1%	10µM*	nt	-3.1%	?	3.98µM*	-28.7%	?	RECQ1 inh conf=-7.1%[114 µM];RECQ1 ADP FP=0.3%[91.9 µM]
N#Cc1c(-c2ccc(C(F)(F)F)cc2)no[n+]1[O-]	nt	nt	nt	-2.0%	nt	nt	nt	nt	nt	nt
CC1CCCCC12NC(=O)N(CC(=O)Nc1sc3c(c1C(N)=O)CCC3)C2=O (stereo unspecified)	?	?	1.0%	7.94µM*	nt	?	-4.9%	-24.2%[24.4 µM]	3.9%	-28.7%
O=[N+]([O-])c1ccc(/C=C/C2=NN(c3ccccc3)C(c3ccco3)C2)o1 (stereo unspecified)	?	?	-22.2%	?	?	21.3%	?	14.1µM*	-85.9%	7.94µM*
COc1ccc(NC(=O)CSc2nncn2C)cc1OC	?	-5.6%	3.6%	19.7%	5.9%	nt	nt	nt	nt	-25.2%
CC1(C)Cc2c(sc3[nH]c(=S)n(Cc4ccco4)c(=O)c23)CO1	?	-24.0%	-8.8%	35.5µM*	-0.9%	-7.1%	7.8%	-4.6%[24.4 µM]	?	0.6%
C=C/C(C)=C/[C@@]1(C)SC(=O)C(C)=C1O	8.91µM*	nt	nt	3.16µM*	nt	nt	-19.7%[57.1 µM]	2µM*	nt	nt	RECQ1 inh conf=39.8µM*;RECQ1 ADP FP=11.2µM*
O=C(O)CSc1nnc(Cn2nnc3ccccc32)n1CCc1ccccc1	0.4%	1.5%	-2.3%	9.6%	10.2%	nt	nt	nt	nt	nt	RECQ1 inh conf=8.4%;RECQ1 ADP FP=7.8%
CC1=CC23C(=O)C(C=C(CO)[C@@H](O)[C@]2(O)[C@H]1O)[C@H]1[C@@H](C[C@H]3C)C1(C)C (stereo partly specified)	-9.3%	nt	-3.8%	-3.6%	nt	nt	nt	nt	nt	nt

Screening results (PubChem)
